# High-throughput results from PubChem.
# ST2 IL33 inh = IL1RL1 inhibition | AlphaLISA ST2-Fc/biotin-IL-33 interaction, 1 h | 2.3% of 78,000 active | inhibition, % for hits at 17 µM | Q01638; in the data active means inhibition above about 30%
# Target sequence (Q01638 whole entry, looked up): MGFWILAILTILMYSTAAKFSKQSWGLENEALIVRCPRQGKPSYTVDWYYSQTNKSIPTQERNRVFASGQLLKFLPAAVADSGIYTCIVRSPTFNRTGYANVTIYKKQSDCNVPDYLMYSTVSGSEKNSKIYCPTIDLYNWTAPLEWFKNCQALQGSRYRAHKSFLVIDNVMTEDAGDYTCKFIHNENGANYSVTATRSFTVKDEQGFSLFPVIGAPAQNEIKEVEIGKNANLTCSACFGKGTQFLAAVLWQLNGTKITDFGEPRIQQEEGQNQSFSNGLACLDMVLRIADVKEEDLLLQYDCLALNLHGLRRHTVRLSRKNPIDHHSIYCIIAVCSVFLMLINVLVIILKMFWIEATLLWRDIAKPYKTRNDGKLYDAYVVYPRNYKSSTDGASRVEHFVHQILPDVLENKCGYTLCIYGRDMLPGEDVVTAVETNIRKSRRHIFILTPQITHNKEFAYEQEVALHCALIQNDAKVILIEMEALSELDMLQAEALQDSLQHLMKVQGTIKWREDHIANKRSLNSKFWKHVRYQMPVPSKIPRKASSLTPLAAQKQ
# Numbers stand for hits; - = inactive; ! = repeats disagree. This is one part of a sample in which hits are shown more often than they occur.
SMILES,ST2 IL33 inh
COc1cccc(C(=O)Nc2ccc(Nc3nc(C)cc(Nc4ccccc4)n3)cc2)c1,-
O=C(NCCCN1CCN(c2ccccc2F)CC1)c1cccn1-c1nnc(N2CCCCC2)s1,-
C=CCn1c(NC(C)=O)c(S(=O)(=O)c2ccccc2)c2nc3ccccc3nc21,-
O=C1OC(c2ccc3c(c2)OCO3)=N/C1=C\c1ccccc1Br,-
O=C(NCCC1CN(Cc2ccco2)CCO1)C(=O)N1CCCC1 (centres undefined),-
CCN1C(=O)N(CCc2ccccc2)C2(CCN(Cc3cccc(OC)c3OC)CC2)C1=O,-
Cc1cc(C)c(NC(=O)CN2CCN(Cc3ccccc3F)S2(=O)=O)c(C)c1,-
CC1(C)Cc2ccccc2-c2nnc(-c3ccccc3)n21,-
COc1cc(/C=C2/C(=O)N(c3ccc(Br)cc3)N=C2C)cc([N+](=O)[O-])c1O,-
COc1ccccc1/C=C1/C(=O)N(c2ccccc2)N=C1C,-
COC(=O)c1ccc(CN2CCN(CC3CCCCC3)C(CCO)C2)cc1 (centres undefined),-
COc1ccc(CC(=O)N2CCCC(CNS(=O)(=O)c3ccc(OC)cc3)C2)cc1 (centres undefined),-
C=CCN(C(=O)CSc1cc(=O)n(C)c2cc(Cl)ccc12)c1ccccc1,-
Cc1cc(C(=O)N2CCOC(C(F)(F)F)C2)c2c(=O)[nH]c(=O)n(C)c2n1 (centres undefined),-
O=[N+]([O-])c1cc2c(cc1C=Nc1ccc(O)c(-c3nc4ccccc4[nH]3)c1)OCO2,30%
CCc1ccc(OCC(=O)Nc2ncc(C)s2)cc1,-
Cc1[nH]n(-c2ccc(Cl)cc2)c(=O)c1C=Nc1cccc(Nc2ccccc2)c1,30%
COc1ccc(C)cc1Nc1ncnc(N)c1[N+](=O)[O-],-
O=C1/C(=C/c2ccccc2[N+](=O)[O-])Sc2ccccc21,31%
CC1=NN(c2ccc(Cl)c(Cl)c2)C(=O)/C1=C/c1cccs1,54.0%
COc1cc(/C=C2/C(=O)N(c3ccc(Cl)c(Cl)c3)N=C2C)cc(OC)c1O,35.0%
CCOc1ccc(/C=C2\SC(N3CC(C)OC(C)C3)=NC2=O)cc1OC (centres undefined),-
COc1c(S(=O)(=O)N2CCN(C34CC5CC(CC(C5)C3)C4)CC2)ccc(Cl)c1Cl,-
COc1ccc2c(=O)c(Oc3ccccc3)c(C(F)(F)F)oc2c1OC,-
CC1CCC(NC(=O)CCCn2c(=O)[nH]c3ccsc3c2=O)CC1 (centres undefined),-
SMILES,ST2 IL33 inh
Cc1ccccc1CN1CCC(CNC(=O)c2ccn(C)c(=O)c2)C1 (centres undefined),-
COc1ccc(CNC(=O)C[C@@H]2C[C@@H](C(C)C)[C@H](CNC(=O)c3ccc(C#N)cc3)C=C2C)cc1,-
CCOC(=O)C1(CCOc2ccccc2)CCCN(C(=O)c2scc3c2OCCO3)C1 (centres undefined),-
CC(=O)Nc1cccc(C(=O)NC2CC(=O)N(CCc3ccccc3)C2)c1 (centres undefined),-
O=C(Nc1ccccc1C(=O)O)c1ccc2c(c1)C(=O)N(c1ccccn1)C2=O,-
CC1CCc2c(sc(N=Cc3cccnc3)c2C#N)C1 (centres undefined),30%
CNC(=O)c1cccnc1N1CCC(N2CCCC(C(=O)N3CCCC3)C2)CC1 (centres undefined),33%
COc1cccc(C(=O)Nc2cc(C)ccc2OCc2cc(=O)n3oc(C)cc3n2)c1,-
Cc1cc(NC(=O)C(C)(C)C)nc2c1c(=O)oc1ccccc12,-
CCCCc1ncc(CN2CCC(n3nccc3NC(=O)Cc3ccccc3)CC2)[nH]1,-
COc1ccc(-c2noc([C@@H]3C[C@H](NC(=O)NC(C)C)CN3C)n2)cc1,42.0%
Oc1oc(-c2ccc(Br)cc2)nc1C=Nc1ccc(Br)cc1,-
Cc1cccn2c(=O)c(C=Nc3cccc(Cl)c3)c(NCc3ccco3)nc12,-
CCN(CC)C(=O)Cc1cn(C)c2ccccc12,-
CC1=NN(c2ccccc2)C(=O)/C1=C/c1cccc(C(=O)O)c1,-
CC(Nc1cc(N2CCN(S(=O)(=O)N(C)C)CC2)ccc1[N+](=O)[O-])c1ccccc1 (centres undefined),30%
COc1ccc(/C=C2/OC(=O)c3c2cc(C)[nH]c3=O)cc1OC,-
COc1ccc2c(=O)c(Oc3ccccc3)c(C)oc2c1C,-
Cc1ccc(C)c(NCC(O)Cn2c(C)c(C)c3ccccc32)c1 (centres undefined),-
COc1cc(O)c2c(=O)c(OC)c(-c3cc(O)c(OC)c(OC)c3)oc2c1,94.0%
C#CCNC(=O)C[C@@H]1C[C@@H](C(C)C)[C@H](CNC(=O)c2cccnc2)C=C1C,-
Cc1ccc2c(C(=O)CN3CCOCC3)c(C)[nH]c2c1,32.0%
Clc1ccccc1/C=C/C=Nc1ccc(N2CCOCC2)cc1,38%
CC(C)Nc1ncc(C(=O)N2CCn3cncc3C2)cn1,-
Clc1ccc(OCCN2CCCC2)c(Br)c1,-
SMILES,ST2 IL33 inh
CCN(CC)CCNC(=O)c1ccc2c(Cl)c3c(nc2c1)CCCC3,-
c1cncc(CNc2c3ccccc3nc3ccccc23)c1,-
CC(C)Cn1cc(C(=O)NC2CCCCC2)c2c3ccccc3n(C)c2c1=O,36%
O=c1cc(-c2ccc(O)c(O)c2)oc2ccc(O)cc12,-
CC1CCc2c(sc(NC(=O)c3cc(=O)c4ccccc4o3)c2C#N)C1 (centres undefined),-
COc1ccc(N=Cc2c(Nc3ccccc3)nc3c(C)cccn3c2=O)cc1,-
O=C(c1ccccc1)c1c[nH]c2ccc(Cl)cc2c1=O,-
Cc1cccc(C2=N/C(=C\C=C\c3ccccc3)C(=O)O2)c1,37.0%
NCCCCCC(=O)O,-
COc1cc(/C=C(\C#N)c2nc3ccc(C)cc3[nH]2)cc(OC)c1O,34%
CCN(CC)c1cc(C)c2cc(NC(=O)c3cnccn3)ccc2n1,-
O=C(c1nn2cc(Br)cnc2c1Br)N1CCOCC1,-
Cc1ccc(-c2csc(Nc3ccc(F)cc3)n2)cc1,-
O=C(Nc1ccc(F)cc1F)C12C[C@@H]3C[C@@H](CC(Br)(C3)C1)C2,-
COc1ccccc1NC(=O)c1cc2cc3ccc(C)cc3nc2s1,-
COc1ccc(/C=C2\C(=O)N(c3ccc(Cl)c(C(=O)O)c3)N=C2C)cc1OC,-
Cc1cccc(CN2C(=O)CSc3ccc(C(=O)NCc4cccnc4)cc32)c1,-
Fc1cccc(-c2nnc3n2N=C(c2cccc(Br)c2)CS3)c1,-
Cc1ccc(CN2C[C@H](O)C[C@H]2c2nc(-c3cccc(C)c3)no2)cc1,-
COc1ccc2c(c1[N+](=O)[O-])CCC/C2=N/OC(=O)c1cc(F)c(F)cc1Cl,-
Cc1ccc(Cn2c(SCC(C)O)nc3c2c(=O)n(C)c(=O)n3C)cc1 (centres undefined),-
CC(=O)N1c2ccccc2NC2=C(C(=O)CCC2)C1c1ccco1 (centres undefined),-
OC1C[C@H]2CC[C@@H](C1)N2c1nccc(CCC(F)(F)F)n1 (some centres undefined),-
CNC(=O)C(C)N(C)Cc1nc2ccccc2n1CC(C)C (centres undefined),-
CC12CCC3c4ccc(O)c(Br)c4CCC3C1CCC2O (centres undefined),-
CCOC=NC1=C(C#N)C(c2ccc(Cl)cc2)C2=C(CC(C)(C)CC2=O)O1 (centres undefined),79%
CC1=C(C(=O)OCCc2ccccc2)C(c2ccccc2)NC(=O)N1 (centres undefined),-
CCn1cc(C(=O)NCCOC)c(=O)c2cc(S(=O)(=O)N3CCC(C)CC3)ccc21,-
C/C=C/c1ccc(OCc2ccccc2)c(OC)c1,-
O=C1NC(=O)/C(=C\c2ccc(-c3ccc(Cl)c([N+](=O)[O-])c3)o2)S1,69.0%
